CCHF vOTU inh-1: CCHFV vOTU protease inhibition; Pep-AMC fluorescence; inhibition, % at 11.5 µM; hit rate 0.55% among 370,000; AID 651958
Mtb betalactam: beta-lactam sensitization of Mtb H37Rv; M. tuberculosis H37Rv growth with meropenem, percent inhibition; inhibition, % at 25 µM; hit rate 0.27% among 330,000; call rule not given here;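 note: growth measured after seven days incubation then overnight dye step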
Rv3671c protease: inhibits the M. tuberculosis serine protease Rv3671c; P9WHR9; inhibition, % at 5.96 µM; hit rate 0.048% among 320,000; in the data active = inhibition above about 38%;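 note: extracellular domain of Rv3671c used as enzyme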
RecA splice inh: Mtb RecA intein splicing inhibition; hit rate 0.75% among 290,000; P9WHJ3; inhibition, % (concentration not given with the values); cell-free RecA intein splicing, fluorescence; AID 2221; in the data active = inhibition above about 30%
Mtb UGM inh: Mtb UDP-galactopyranose mutase inhibition; P9WIQ1; purified UGM, fluorescence polarization probe displacement; inhibition, % at 10 µM; hit rate 0.06% among 320,000; AID 504406; in the data active = inhibition above about 10%, passing the limit was not always enough
Target sequence (P9WIQ1 whole entry, looked up): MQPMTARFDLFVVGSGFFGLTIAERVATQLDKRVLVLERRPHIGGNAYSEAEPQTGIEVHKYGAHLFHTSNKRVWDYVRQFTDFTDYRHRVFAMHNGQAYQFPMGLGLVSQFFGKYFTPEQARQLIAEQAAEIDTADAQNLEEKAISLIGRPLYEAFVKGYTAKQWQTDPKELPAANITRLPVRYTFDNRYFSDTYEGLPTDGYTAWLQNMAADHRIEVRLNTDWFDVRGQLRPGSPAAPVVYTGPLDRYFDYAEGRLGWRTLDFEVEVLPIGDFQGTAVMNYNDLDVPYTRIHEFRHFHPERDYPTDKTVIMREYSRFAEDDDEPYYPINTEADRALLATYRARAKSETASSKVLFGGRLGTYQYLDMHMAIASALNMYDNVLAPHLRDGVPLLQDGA
CCHF vOTU inh-2: confirmation of CCHF virus vOTU protease inhibitors; shares compounds with CCHF vOTU inh-1; Recombinant CCHFV vOTU, Pep-AMC fluorescence; inhibition, % at 11.5 µM; hit rate 17% among 1,900; AID 686976
Numbers stand for hits. In the library only some 1.2% were active in any assay of this set; here they are far more common. Cut-off read from the data, not from the text of the source, unless noted: active = inhibition above about 30%; inactive = the rest.

Screening Cc1nn(-c2ccccc2)c(Cl)c1/C=C1\SC(=S)NC1=O returned CCHF vOTU inh-1 inactive, Mtb betalactam inactive, Rv3671c protease inactive, RecA splice inh inactive and Mtb UGM inh inactive.
CC(C)CCNC(=O)c1c(N)n(Cc2ccc3c(c2)OCO3)c2nc3ccccc3nc12 was read as CCHF vOTU inh-1 54.2, Mtb betalactam inactive, Rv3671c protease inactive, RecA splice inh inactive, Mtb UGM inh inactive and CCHF vOTU inh-2 inactive.
`CCS(=O)(=O)C1=NSC2=NC(=O)/C(=C\c3ccc(OC(=O)c4ccco4)cc3)C(=N)N21` gave CCHF vOTU inh-1 inactive, Mtb betalactam inactive, Rv3671c protease inactive, RecA splice inh inactive and Mtb UGM inh inactive.
For COC(=O)c1c(C)[nH]c(C(=O)C(C)OC(=O)C2CC(=O)N(CCc3ccccc3)C2)c1C (stereo unspecified) the results were CCHF vOTU inh-1 33, Mtb betalactam inactive, Rv3671c protease inactive, Mtb UGM inh inactive and CCHF vOTU inh-2 inactive.
`COc1cc(/C=N/n2nnnc2N)ccc1OC(C)=O` gave CCHF vOTU inh-1 inactive, Mtb betalactam inactive, RecA splice inh inactive and Mtb UGM inh inactive.
Cc1ccc(SCc2[nH]nc3c2C(C(C)C)C(C#N)=C(N)O3)cc1 (stereo unspecified) was read as CCHF vOTU inh-1 inactive, Mtb betalactam inactive, Rv3671c protease inactive, RecA splice inh inactive and Mtb UGM inh inactive.
Cc1ccc(-n2cccc2/C=C2/C(=N)N3C(=NC2=O)SN=C3S(C)(=O)=O)cc1Cl was read as CCHF vOTU inh-1 52, Mtb betalactam inactive, Rv3671c protease inactive, Mtb UGM inh inactive and CCHF vOTU inh-2 inactive.
`Cn1c(=O)c2c(ncn2CC(=O)OCC(=O)c2ccc(Br)cc2)n(C)c1=O` gave CCHF vOTU inh-1 32 and CCHF vOTU inh-2 inactive.
For CC(=O)c1ccc(NCCCN2CCC(C(O)(c3ccccc3)c3ccccc3)CC2)cc1 the results were CCHF vOTU inh-1 inactive.
For CCCC[n+]1ccn(C2=C([O-])c3ccccc3C(=O)/C2=N\S(=O)(=O)c2ccccc2)c1 the results were CCHF vOTU inh-1 58, Mtb betalactam inactive, Rv3671c protease inactive, RecA splice inh inactive, Mtb UGM inh inactive and CCHF vOTU inh-2 54.
For CC[C@H](CO)Oc1cc(NCc2cccc(N)c2)c2ncn(C(C)C)c2c1 the results were CCHF vOTU inh-1 75 and CCHF vOTU inh-2 57.
For O=C(N=C1c2ccccc2CN1c1ccccc1)c1cccc([N+](=O)[O-])c1 the results were CCHF vOTU inh-1 30, Mtb betalactam inactive, Rv3671c protease inactive, RecA splice inh inactive, Mtb UGM inh inactive and CCHF vOTU inh-2 inactive.
Screening CCCc1ccc(-c2cc(NC(=O)Cc3c(C)[nH]c4ccccc34)ccc2N(C)c2cccnc2)cc1 returned CCHF vOTU inh-1 39.5 and CCHF vOTU inh-2 inactive.
`O=C(NC1CCCC1)c1ccc(CS(=O)Cc2ccccc2Cl)o1` (stereo unspecified) gave CCHF vOTU inh-1 34, Mtb betalactam inactive, Rv3671c protease inactive, RecA splice inh inactive, Mtb UGM inh inactive and CCHF vOTU inh-2 inactive.
COC(=O)[C@]12C[C@H](CC(=O)NCc3ccc(C)o3)C(=O)N(Cc3cccc4ccccc34)C1=C[C@H](C(C)(C)C)O[C@@H]2C was read as CCHF vOTU inh-1 inactive.
Cc1c(Cl)cnc(NC(=O)COC(=O)c2ccc([N+](=O)[O-])s2)c1Cl was read as CCHF vOTU inh-1 74, Mtb betalactam inactive, Rv3671c protease inactive, RecA splice inh inactive, Mtb UGM inh inactive and CCHF vOTU inh-2 74.
Screening C=CCOC(=O)N[C@H](c1ccc(-c2ccccc2)cc1)[C@H](C)/C=C/CC(=O)OC returned CCHF vOTU inh-1 inactive.
For CCCOC(=S)NC(=O)c1sc2ccccc2c1Cl the results were CCHF vOTU inh-1 inactive, Mtb betalactam inactive, Rv3671c protease inactive, RecA splice inh inactive and Mtb UGM inh inactive.
Screening O=C(Nc1cccc(Cl)c1)Nc1ccnc(-c2cccnc2)n1 returned CCHF vOTU inh-1 32, Mtb betalactam inactive, Rv3671c protease inactive, RecA splice inh inactive, Mtb UGM inh inactive and CCHF vOTU inh-2 inactive.
`C=c1[nH]cc(C(C)c2c(C)n(C)c3ccccc23)/c1=C/C` (stereo unspecified) gave CCHF vOTU inh-1 inactive.
CC1(Cc2ccc(C(F)(F)F)o2)C(=O)Nc2cc(-c3ccc(F)cc3F)ccc21 (stereo unspecified) was read as CCHF vOTU inh-1 39 and CCHF vOTU inh-2 inactive.
COC(=O)C1=C(C)N(Cc2cccc(C(F)(F)F)c2)C(=NCc2ccc(C(F)(F)F)cc2)NC1c1ccccc1 (stereo unspecified) was read as CCHF vOTU inh-1 inactive.
For O=c1[nH]c(=S)[nH]c2c1C(c1cccc(C(F)(F)F)c1)OC(CCc1ccccc1)C2 (stereo unspecified) the results were CCHF vOTU inh-1 42 and CCHF vOTU inh-2 inactive.
For O=C(COC(=O)c1ccc([N+](=O)[O-])s1)Nc1ccccc1 the results were CCHF vOTU inh-1 61.3, Mtb betalactam inactive, Rv3671c protease inactive, RecA splice inh inactive and CCHF vOTU inh-2 74.7.
O=C(CCc1ccccc1)N[C@H]1[C@H](OC(=O)c2cnccn2)CCC[C@]12C(=O)N(Cc1ccccc1)c1ccccc12 was read as CCHF vOTU inh-1 inactive.
`CC(C)OC(=O)CSc1nc2cccnc2n1-c1ccc(F)cc1` gave CCHF vOTU inh-1 31, Mtb betalactam inactive, Rv3671c protease inactive, Mtb UGM inh inactive and CCHF vOTU inh-2 inactive.
COC1=C[C@H](C(=O)NCCNC(C)=O)[C@@]2(C)Cc3ccccc3[C@H]2CC1=O was read as CCHF vOTU inh-1 inactive.
`CN1C(=O)c2cccc3c(Cl)ccc(c23)C1=O` gave CCHF vOTU inh-1 inactive, Mtb betalactam inactive, Rv3671c protease inactive, RecA splice inh inactive and Mtb UGM inh inactive.
`CCCCNC[C@@]12CO[C@H](c3ccc(Cl)cc3)N1[C@@H](c1ccc(Cl)cc1)SC2` gave CCHF vOTU inh-1 inactive.
CC(=O)Nc1ccc(NC2=C/C(=N/S(=O)(=O)c3cccs3)c3ccccc3C2=O)cc1 was read as CCHF vOTU inh-1 110, Mtb betalactam inactive, Rv3671c protease inactive, Mtb UGM inh inactive and CCHF vOTU inh-2 97.
Screening CC(C)(C)OC(=O)N(Cc1ccccc1)Cc1cccc(OCc2cccc(NC(=O)C3CC3)c2)c1 returned CCHF vOTU inh-1 32 and CCHF vOTU inh-2 inactive.
`OCc1ccccc1CNCc1ccccc1` gave CCHF vOTU inh-1 inactive, Mtb betalactam inactive, Rv3671c protease inactive, RecA splice inh inactive and Mtb UGM inh inactive.
Screening O=C(Cc1c[nH]c2ccccc12)Nc1ccc(Nc2cccnc2)c(-c2cc(F)cc(F)c2)c1 returned CCHF vOTU inh-1 inactive.
Cc1cccc(NC(=O)CN2C(=O)S/C(=C\c3ccc(O)c([N+](=O)[O-])c3)C2=O)c1 was read as CCHF vOTU inh-1 31, Mtb betalactam inactive, Rv3671c protease inactive, RecA splice inh inactive, Mtb UGM inh inactive and CCHF vOTU inh-2 inactive.
